Bioassay records from PubChem.
NFkB transloc inh – inhibitors of IL-1B driven NFkB p65 nuclear import, primary screen, imaging, HUVEC, IL-1B stimulus, high-content imaging; HUVEC IL-1B NFkB p65 nuclear translocation imaging; inhibition, % at 2 µM; hit rate 0.43% among 94,000;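 active = inhibition above about 30% together with a positive call from visual inspection of the well image, limit read from the data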;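 note: nuclear over cytoplasmic p65 intensity ratio measured by imaging; 0% = IL-1B stimulated DMSO wells and 100% = unstimulated DMSO wells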
HUVEC tox IL1B – cytotoxicity in IL-1B stimulated HUVEC, primary screen, cytotoxicity control for IL-1B NFkB translocation project, imaging, Hoechst nuclear count, IL-1B stimulus; HUVEC cell count loss; cell count reduction, % at 2 µM; hit rate 0.41% among 94,000;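 active = cell count reduction more than 3 SD above the screen-wide mean, cut at about 70% in these data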;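 note: normalized per plate to untreated control cells as the no-loss baseline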
INS promoter inh – inhibitors of insulin promoter-driven GFP, primary screen, imaging, TRM-6 cells (human fetal islet line), eGFP reporter, cell count | reporter expression induced with tamoxifen | inhibition, % at 2 µM | hit rate 0.9% among 130,000;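 active = inhibition above the mean plus 3 SD, with well images judged a real hit on visual review, cut at about 60% in these data, passing the limit was not always enough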
NFkB transloc pot – enhancers of NFkB p65 translocation in HUVEC – imaging, IL-1B stimulus, high-content imaging, primary screen; HUVEC IL-1B NFkB p65 nuclear translocation imaging; activation, % at 2 µM; hit rate 0.3% among 94,000;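 active = activation above 40%, about the mean plus 3 SD, also judged a hit on visual image review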;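 note: percent activation is computed from the nuclear over cytoplasmic p65 intensity ratio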
The depositor's hits bear a star. Only some compounds are listed: those with a hit (about 1.3% of all), similar ones and a draw of the others.

`Cc1ccc(OCC(=O)N/N=C2/SCC(=O)N2Cc2ccccc2)cc1` gave INS promoter inh 2.6.
For O=C(Nc1ccc(F)cc1)C1CCN(S(=O)(=O)c2cccs2)CC1 the results were INS promoter inh -5.9.
For Cc1ccc2[nH]c(=O)c(CN(Cc3ccccc3)Cc3nnnn3C3CCCC3)cc2c1 the results were NFkB transloc inh 0.9, HUVEC tox IL1B 71.9* and NFkB transloc pot -0.9.
O=C(NCC1CCCO1)c1ccccn1 (stereo unspecified) was read as NFkB transloc inh -0.8, HUVEC tox IL1B -1.4, INS promoter inh 75.3* and NFkB transloc pot 0.8.
`CCN(CC)S(=O)(=O)c1cc(F)ccc1OC` gave NFkB transloc inh 6.5, HUVEC tox IL1B 77.2*, INS promoter inh -38.5 and NFkB transloc pot -6.5.
C=C(C)CSc1nc2ncccc2[nH]1 was read as NFkB transloc inh 3.7, HUVEC tox IL1B -28.9, INS promoter inh 71.4* and NFkB transloc pot -3.7.
c1ccc(Cn2cnc3ccccc32)cc1 was read as NFkB transloc inh 3.3, HUVEC tox IL1B 94.8*, INS promoter inh -60.0 and NFkB transloc pot -3.3.
`CCOC(=O)c1c(C)nc(-c2ccccc2)nc1NC(=O)CC` gave NFkB transloc inh 9.1, HUVEC tox IL1B -67.6, INS promoter inh 71.4* and NFkB transloc pot -9.1.
Cc1ccc2[nH]c(=O)c(CN(Cc3nnnn3C3CCCC3)C3CCCCC3)cc2c1 was read as NFkB transloc inh -12.2, HUVEC tox IL1B -71.4 and NFkB transloc pot 12.2.
Screening COc1ccccc1C1C(C(N)=O)=C(C)Nc2nc(-c3ccccc3Cl)nn21 (stereo unspecified) returned NFkB transloc inh 6.1, HUVEC tox IL1B -7.6 and NFkB transloc pot -6.1.
For COc1cccc(NC(=O)Nc2cc(NC(=O)Nc3cccc(OC)c3)c(C)nc2C)c1 the results were INS promoter inh -16.0.
`CCC(COC(=O)Nc1cccc(C)c1C)NC(=O)OCC(C)C` (stereo unspecified) gave NFkB transloc inh 30.7*, HUVEC tox IL1B 2.9, INS promoter inh -10.3 and NFkB transloc pot -30.7.
CC(O)C(C(=O)OCc1ccc([N+](=O)[O-])cc1)N1C(=O)c2ccccc2C1=O (stereo unspecified) was read as INS promoter inh 61.5*.
For N#CCC(CNc1ncc(C(F)(F)F)cc1Cl)OC(=O)c1cccc([N+](=O)[O-])c1 (stereo unspecified) the results were NFkB transloc inh 1.8, HUVEC tox IL1B -36.0, INS promoter inh 13.3 and NFkB transloc pot -1.8.
CC1CC(C)CN(C(=O)COC(=O)CCc2nc3ccccc3c(=O)[nH]2)C1 (stereo unspecified) was read as INS promoter inh 21.9.
Screening COCCOc1cc(-n2cccc2)c(Cl)cc1Cl returned INS promoter inh 55.6.
`Cc1ccc(S(=O)(=O)NN2C(=O)c3ccccc3NC2c2ccco2)cc1` (stereo unspecified) gave INS promoter inh 41.7.
For O=C(Nn1c(O)c(C=C2N=c3ccccc3=N2)sc1=S)c1ccccc1 the results were NFkB transloc inh -16.6, HUVEC tox IL1B 87.6*, INS promoter inh 6.7 and NFkB transloc pot 16.6.
Screening COC(=O)c1ccc(OCC(O)CN2C(=O)c3ccccc3S2(=O)=O)cc1 (stereo unspecified) returned INS promoter inh 38.9.
For CC1CCCN(C(=S)Nc2ccc3nc4n(c(=O)c3c2)CCCCC4)C1 (stereo unspecified) the results were INS promoter inh 21.4.
Screening C/C(=N\NC(=O)c1ccc(F)cc1)c1cccc(NC(=O)c2ccco2)c1 returned NFkB transloc inh 9.6, HUVEC tox IL1B 16.9 and NFkB transloc pot -9.6.
Cc1cc(NCCCN2CCOCC2)n2ncc(-c3ccccc3)c2n1 was read as NFkB transloc inh 1.1, HUVEC tox IL1B 20.8, INS promoter inh -13.3 and NFkB transloc pot -1.1.
`Cc1ccc(C2Oc3ccccc3C3=C2C(c2cccs2)n2ncnc2N3)cc1` (stereo unspecified) gave NFkB transloc inh 7.1, HUVEC tox IL1B 87.6*, INS promoter inh 60.0 and NFkB transloc pot -7.1.
`CCOc1ccccc1Nc1nnc(SCC(=O)Nc2cccc(S(=O)(=O)NC3=NCCCCC3)c2)s1` gave INS promoter inh 14.3.
`O=C(/C=C/c1cccs1)c1ccc(Br)cc1` gave NFkB transloc inh -106.6, HUVEC tox IL1B -21.0 and NFkB transloc pot 106.6*.
For Cc1ccc(NC(=O)CN(C)CC(=O)Nc2cccc(F)c2)cc1S(=O)(=O)N1CCCCCC1 the results were INS promoter inh -11.1.
CCN(CC)S(=O)(=O)c1cc(C(=O)Oc2ccccc2OC)ccc1OC was read as NFkB transloc inh -4.3, HUVEC tox IL1B -4.6, INS promoter inh -6.2 and NFkB transloc pot 4.3.
Screening O=C(O)c1cc(-c2cccs2)nc2cc3c(cc12)OCCO3 returned INS promoter inh 85.7*.
CS(=O)(=O)c1ccc(Cl)c(NC(=O)CCc2ccccc2)c1 was read as INS promoter inh -9.1.
Screening CN(CC(=O)Nc1sccc1C#N)C1CCCCC1 returned NFkB transloc inh -8.7, HUVEC tox IL1B -9.0, INS promoter inh 19.1 and NFkB transloc pot 8.7.
COc1cccc(Nc2nc(=O)[nH]nc2C)c1 was read as NFkB transloc inh 17.6, HUVEC tox IL1B 83.0*, INS promoter inh -21.1 and NFkB transloc pot -17.6.
CN(C)CCCNC1=CC(=O)CC(c2ccccc2)C1 (stereo unspecified) was read as INS promoter inh 83.3*.
Screening C#CC1(NC(=O)NC(C)C)CCCCC1 returned INS promoter inh 13.3.
For COc1ccc(-c2nc(C#N)c(N3CCOCC3)o2)cc1OC the results were INS promoter inh -4.3.
Clc1ccc(OCCCNCc2ccccc2)c(Br)c1 was read as NFkB transloc inh 40.0*, HUVEC tox IL1B -16.4, INS promoter inh 20.0 and NFkB transloc pot -40.0.
`COc1cccc(OC)c1C(=O)N1CCN(S(=O)(=O)c2ccc(C)cc2)CC1` gave NFkB transloc inh 32.3*, HUVEC tox IL1B 8.8, INS promoter inh -7.1 and NFkB transloc pot -32.3.
`COc1ccc(OC)c(C(=O)c2ccccc2)c1` gave NFkB transloc inh 3.5, HUVEC tox IL1B 13.0, INS promoter inh 81.0* and NFkB transloc pot -3.5.
Screening COc1ccc(C2=C(N)c3ccccc3C2=O)cc1 returned NFkB transloc inh 0.0, HUVEC tox IL1B 9.4, INS promoter inh 71.4* and NFkB transloc pot 2.1.
C=CCc1c(C)[nH]c(=O)[nH]c1=O was read as INS promoter inh 77.8*.
O=C(Cn1cnc2ccccc2c1=O)Nc1ccc(-c2nnc3n2CCCCC3)cc1 was read as NFkB transloc inh -5.7, HUVEC tox IL1B -33.3, INS promoter inh 92.9* and NFkB transloc pot 5.7.
